# Where “and” joins values, the source holds several entries; their conditions need not be identical. Identical values can stand only once. The campaign covered roughly 360,000 compounds. About 11,000 (3.1%) were called active. Rule as the data show it: active = activity change below about -30%; inactive = the rest. The entries come from a sample that favours actives as a whole. Where a structure was tested more than once in an assay, its records may differ in their call.
# Target: D(1A) dopamine receptor (Homo sapiens) (UniProt P21728)
# Sequence (P21728 whole entry, looked up): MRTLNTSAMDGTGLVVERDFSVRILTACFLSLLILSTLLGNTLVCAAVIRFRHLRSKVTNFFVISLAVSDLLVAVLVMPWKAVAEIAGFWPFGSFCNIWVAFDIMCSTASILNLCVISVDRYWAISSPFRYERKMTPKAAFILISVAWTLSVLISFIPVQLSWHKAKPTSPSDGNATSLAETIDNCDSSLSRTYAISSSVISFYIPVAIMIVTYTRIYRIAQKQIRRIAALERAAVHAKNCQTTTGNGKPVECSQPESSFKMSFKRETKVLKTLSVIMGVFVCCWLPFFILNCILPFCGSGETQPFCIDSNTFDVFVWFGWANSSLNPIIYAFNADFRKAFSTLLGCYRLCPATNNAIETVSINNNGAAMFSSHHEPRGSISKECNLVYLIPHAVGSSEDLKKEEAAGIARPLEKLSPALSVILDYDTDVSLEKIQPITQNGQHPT
# Assay: Antagonist of Human D 1 Dopamine Receptor: qHTS
# Details: HEK293 TREx D1 cells, calcium flux, dopamine EC80; at 10 µM; stronger effect = lower value
# Procedure, shortened: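 HEK293 T-REx cells expressing inducible, force-coupled D1 receptor; no-wash Ca dye, 30–90 min RT. Cmpd → 180 s read at 1 Hz → EC80 DA → 180 s read.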
# % is scaled to controls: 0 for no effect and ±100 for the full control effect.
row,SMILES,"activity change, negative = inhibition"
1,Cc1ccc(C(=O)CC2(O)C(=O)N(CCc3ccccc3)c3ccc(Br)cc32)cc1 (centres undefined),12.6% (inactive)
2,Nc1nnn(CC(=O)N/N=C/c2ccc(O)cc2)n1,-2.2% (inactive)
3,COc1ccccc1C(=O)NC(CCSC)C(=O)N1CCN(C(C)=O)CC1 (centres undefined),-23.2% (inactive)
4,O=S1(=O)CCC(NC(=S)SCc2ccccc2Br)C1 (centres undefined),-63% (active)
5,NC(=O)C[C@@H]1NC(=O)CNC(=O)c2cc([N+](=O)[O-])cc(I)c2NCCC(C(N)=O)NC1=O (some centres undefined),-30.2% (active)
6,CN1CCN(C(=O)c2ccc(NS(=O)(=O)c3ccccc3)cc2)CC1,-3.19% (inactive)
7,Cc1cccc(OCC(=O)Nc2ccccc2F)c1,-0.963% (inactive)
8,O=C(c1cc(-c2ccc(F)cc2)on1)N1CCN(c2ccc(F)cc2)CC1,6.41% (inactive) and -30% (active)
9,O=C(c1ccco1)N1CCN(C(=O)C2CC(c3ccc(Cl)c(Cl)c3)=NO2)CC1 (centres undefined),-36.7% (active)
10,CC1=C(C(=O)OCC(C)C)C(c2ccc(OCc3ccccc3)cc2)N2C(=O)CCSC2=N1 (centres undefined),4.42% (inactive)
11,O=C(COC(=O)c1cnc(Cl)c(Cl)c1)NCc1ccco1,-8.31% (inactive)
12,COc1ccc(Cl)cc1-n1c(CCC(=O)O)ccc1-c1ccc(C)cc1,-15.3% (inactive)
13,COc1ccc(C(=O)NCCNc2ccc([N+](=O)[O-])cn2)cc1,-8.65% (inactive)
14,CCOc1ccc(-c2cc3nc(C4CCN(C(=O)OC(C)(C)C)CC4)c(C(=O)Nc4cccc(CC)c4)cn3n2)cc1,2.76% (inactive)
15,COc1ccc(NC(=O)CCC(=O)Nc2cc(OC)c(NC(=O)c3ccco3)cc2OC)c(OC)c1,-3.66% (inactive)
16,CCOc1cccc2c1N[C@@H](c1ccc(C(=O)O)cc1)[C@H]1CC=C[C@@H]21,-19.7% (inactive)
17,Cc1noc2ncnc(NCc3ccccc3Cl)c12,-4.33% (inactive)
18,CCc1cccc(NC(=O)CSc2nccn2C)c1,6.16% (inactive)
19,Cc1ccccc1OCC(=O)Nc1c(C(=O)Nc2ccccc2F)oc2ccccc12,-7.86% (inactive)
20,CCCN(CCC)CCNC(=O)c1ccc2c(c1)NC(=O)C(CS(=O)(=O)Cc1cccc(Br)c1)N2 (centres undefined),-3.96% (inactive)

row,SMILES,"activity change, negative = inhibition"
1,Cc1cccc(CS(=O)(=O)c2ncc(Cl)c(C(=O)Nc3ccc(F)cc3)n2)c1,-44.7% (active)
2,COCCNC(=O)c1ccc2c(c1)N(Cc1cccc(Cl)c1)C(=O)c1ccccc1S2(=O)=O,5.66% (inactive)
3,COc1cccc(CNC(=O)C2CCN(S(=O)(=O)c3ccc4c(ccn4C)c3)CC2)c1,-13.2% (inactive)
4,NS(=O)(=O)c1ccc2nc(NC(=O)CS(=O)(=O)c3ccc(F)cc3)sc2c1,3.05% (inactive)
5,Cc1ccccc1OCC(=O)NNC(=O)c1ccc(-n2cncn2)c([N+](=O)[O-])c1,-67.1% (active)
6,CCCCN(CC)C(=O)c1c[nH]c2ccc(S(=O)(=O)Nc3cccc(OC)c3)cc2c1=O,16.9% (inactive)
7,CCC(=O)N1c2ccccc2CC1C(=O)N1CCN(c2ccccc2)CC1 (centres undefined),-1.25% (inactive)
8,O=C(c1ccc(Br)cc1)N(Cc1cccs1)c1ccc(F)cc1,-5.47% (inactive)
9,O=C(Nc1ccc(Oc2ccccc2)cc1)C1CCN(S(=O)(=O)c2ccc(Cl)cc2)CC1,-14.4% (inactive)
10,COc1ccc(CN2CCCC(C(=O)c3ccc(Cl)cc3)C2)cc1Cn1cncn1 (centres undefined),-13.5% (inactive)
11,CN1C(=O)c2[nH]nc(-c3ccc(F)cc3)c2C1c1ccccn1 (centres undefined),-12.2% (inactive)
12,Cc1ccsc1C1C(C#N)=C(N)OC2=C1C(=O)CC(C)(C)C2 (centres undefined),-36.3% (active)
13,CCOc1ccc(N(CC)C(=O)C2CCN(S(=O)(=O)c3cccc4nonc34)CC2)cc1,-22% (inactive)
14,CCN1CCCC1CNC(=O)Cn1cnc2ccc(S(=O)(=O)N3CCC(C)CC3)cc2c1=O (centres undefined),-45% (active)
15,O=C(Nc1ccc2c(c1)OCCO2)C1CCCC1,-32.7% (active)
16,Cc1c(C(=O)NCC2CCCO2)sc2nc(-c3ccccc3)cn12 (centres undefined),2.03% (inactive)
17,CS(=O)(=O)N1CCN(c2ccc(C(=O)NC3C4CC5CC(C4)CC3C5)cc2[N+](=O)[O-])CC1 (centres undefined),-9.31% (inactive)
18,Cc1ccccc1S(=O)(=O)N1[C@@H](c2cccc(Cl)c2)C(C(=O)O)=CC[C@H]1c1ccc(Cl)cc1,-39.7% (active)
19,Cc1ccc(C)c(Cn2c(C)c(CNCc3ccc(F)cc3)c(C(=O)O)c2C)c1,-10.2% (inactive)
20,CCOC(=O)c1nnn2c3ccccc3c(=O)n(C)c12,-10.2% (inactive)

row,SMILES,"activity change, negative = inhibition"
1,O=S(=O)(c1ccccc1)c1nc(-c2ccccc2)oc1NCCCN1CCOCC1,-15% (inactive)
2,c1ccc2c(c1)OCC(CNc1ncnc3nc[nH]c13)O2 (centres undefined),-86.7% (active)
3,CCc1ccccc1NC(=O)c1ccc(F)c(S(=O)(=O)NC2CCCCCC2)c1,-16.4% (inactive)
4,O=C(COc1ccc(Cl)cc1)NCCS(=O)(=O)N1CCN(c2ccc(F)cc2)CC1,-39.2% (active)
5,O=C1N(Cc2ccccc2)c2ccc(Cl)cc2C1(O)c1c[nH]c2ccccc12 (centres undefined),-8.31% (inactive)
6,Cc1ccc(Nc2nc3ccccc3nc2-n2nc(C)cc2C)c(Cl)c1,6.62% (inactive)
7,O=C(COC(=O)C1CC2C=CC1C2)Nc1ccccc1 (centres undefined),-18.1% (inactive)
8,CC1CCCN(S(=O)(=O)c2ccc3[nH]c(=O)cc(C(=O)NCCc4ccc(Cl)cc4)c3c2)C1 (centres undefined),15.9% (inactive)
9,COc1ccc(N2CCN(C(=O)c3c(C)oc4nc(C)nc(N5CCCC5)c34)CC2)cc1,-1.85% (inactive)
10,CCOc1ccc(N2CC(c3nc4ccccc4n3CCOc3ccc(OC)cc3)CC2=O)cc1 (centres undefined),-7.94% (inactive)
11,O=C(CC1Oc2ccccc2NC1=O)NCc1ccc(F)cc1 (centres undefined),-2.49% (inactive)
12,Cc1cc(C)nc(NC(=O)/C=C/c2ccc(Cl)cc2)n1,4.01% (inactive)
13,Cc1ccc(Cl)cc1-n1ncc2c(N3CCC(C(N)=O)CC3)ncnc21,-13.9% (inactive)
14,CC(C)(COC(=O)Nc1ccccc1)COC(=O)Nc1ccccc1,-3.78% (inactive)
15,NC(=O)N1CCCC1C(=O)Nc1ccc(Cl)c(Cl)c1 (centres undefined),-6.92% (inactive)
16,COc1ccc(N2CCN(S(=O)(=O)c3ccc(-c4coc(C)n4)cc3)CC2)cc1,3.09% (inactive)
17,COCCNCCOCCOc1cccc(OC)c1,12.6% (inactive)
18,Cc1ccc(OCCSc2nc(C)c(Cc3ccccc3)c(=O)[nH]2)cc1,-2.95% (inactive)
19,CCN(c1ccccc1)S(=O)(=O)c1cc(C(=O)NCc2ccccn2)ccc1C,-89.3% (active)
